Rows were chosen to be rich in hits. Some 21% of all compounds tested hit in one or more screens of this group.
Pf growth 96h: P. falciparum growth inhibition at 96 hour, primary screen for plastid delayed-death inhibitors | P. falciparum luciferase reporter growth, 96 h | Potency, µM (highest dose often 28.7 µM), for the others: at the highest dose activity change, negative = inhibition, usual class: inhibitors | actives 6.9% (n = 320,000) | AID 504834; note: potency is the fitted concentration of half-maximal effect; % is set by controls: 0 for no effect and ±100 for the full control effect
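Luminescence readout: decreased luciferase signal marks inhibited growth of reporter-expressing P. falciparum in infected red cells (2% hematocrit, 0.05% parasitemia final), exposed to compound two generations (96 h, 37 C, 5% CO2).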
Shiga inhibitor: blocks Shiga toxin action in Vero cells | actives 9.2% (n = 290,000) | inhibition, % at 38.7 µM | AID 2315 | Vero cells, Shiga toxin protein synthesis inhibition reporter; in the data active = inhibition mostly above about 28%, no sharp cut-off; inactive = mostly below about 43%; note: 0% is about no effect
AMA1-RON2 inh: AMA1-RON2 (P. falciparum) interaction inhibition | AlphaScreen AMA1-biotinylated RON2 peptide binding | Potency, µM (top dose mostly 58.2 µM), without a hit: top-dose activity change, negative = inhibition, actives largely listed as inhibitors | actives 0.2% (n = 360,000);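 note: potency is the fitted concentration of half-maximal effect; 0% = vehicle wells and -100% = peptide control; nearly all actives have a fitted effect of over 45% in size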
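AMA1 (3D7) with his tag at 25 nM final met compounds first, then biotinylated RON2 peptide at 25 nM; detection used donor plus acceptor beads, 10 µg/mL apiece, read by AlphaScreen after 30 min at room temperature.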
Cycloheximide cs: counter-screen for Shiga toxin inhibitors: cycloheximide protein synthesis inhibition. cell reporter, cycloheximide protein synthesis inhibition counterscreen. max response, %. actives 12% (n = 300,000); in the data active = max response mostly above about 13%, no sharp cut-off; inactive = mostly below about 14%; note: read at 38.3 µM for the half of the compounds with a filed dose; 0% is about no effect
Pf growth 48h: inhibits P. falciparum growth in the first generation, 48 h | P. falciparum luciferase growth in erythrocytes, 48 h | Potency, µM (titrated, usually from 28.7 µM), for the others: top-dose activity change, negative = inhibition, usual class: inhibitors | actives 5.9% (n = 310,000) | AID 504832; note: potency is the fitted concentration of half-maximal effect; % is set by controls: 0 for no effect and ±100 for the full control effect
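Parasite viability was followed by luminescence of a genomically integrated firefly luciferase. Cultures held 0.1% parasitemia at 2% hematocrit (final), incubated under 5% CO2 at 37 C.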
HCV inh: inhibitors of hepatitis C virus infection | Huh7.5.1 HCVcc-Cre infection, luciferase reporter, 44 h | actives 3.4% (n = 340,000) | Potency, µM (doses to about 41.8 µM), for inactives: at the top dose activity change, negative = inhibition, hits mostly inhibitors; note: potency is the fitted concentration of half-maximal effect; % is set by controls: 0 for no effect and ±100 for the full control effect
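Infectious HCV cell culture screen: compound-treated cells (1,000/well, pre-plated 4 h) are infected with HCVcc-Cre at roughly 0.5 moi and grown 44 h. Infection is quantified by luciferase signal after 15 min substrate incubation at room temperature.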
Numbers without * were called inactive; i = inactive; u = inconclusive; x = no result shown; [ ] = dose if it differs, or a comment. Unless noted, calls come from the whole dose curve; as a rule, active = well fitted curve in the direction sought with a large enough effect; inconclusive = small, poorly fitted or top-dose-only effect, or another doubt; inactive = no such curve, though single readings can be large; an effect the other way counts as inactive or inconclusive.

SMILES	Pf growth 96h	Shiga inhibitor	AMA1-RON2 inh	Cycloheximide cs	Pf growth 48h	HCV inh
Cc1c(C(=O)NCc2ccc3c(c2)OCO3)oc2ccc(S(=O)(=O)N3CCCC3)cc12	u	-12	-8%	0	12µM*	u
CCOC(=O)[C@]12CCCC=C1N(Cc1ccco1)C(=O)[C@H](CC(=O)NCCC(C)C)C2	x	x	1%	x	x	x
Cn1c2ccccc2c2cc(C(=O)N3CCN(CCO)CC3)sc21	14%	14	-4%	14*	14%	1%
Cc1ccc(NC(=S)Nc2cccc3cnccc23)cc1	u	20	7%	26*	u	-29%
CC(=O)c1ccc(OCc2cc(C(=O)N3CCC(Oc4ccccc4C)CC3)no2)cc1	u	143*	-2%	90*	u	-22%
Cc1cc(C)c2c(c1)NC(c1cc3c(cc1Br)OCO3)C1CC=CC21 (centres undefined)	-19%	-4	u	-1	13µM*	u
CCN(CC(=O)Nc1ccc(OC)cc1)C(=O)CN1C(=O)NC(C)(c2ccc3ccccc3c2)C1=O (centres undefined)	-8%	-7	-6%	-2	75%	-9%
CCn1c(=O)c(C(=O)Nc2ccc(C)cc2)c(O)c2ccccc21	-1%	43	42%	9	0%	u
CCc1ccc2nc3c(c(C(=O)O)c2c1)CCC3	u	21	1%	19	-6%	-2%
O=S(=O)(c1c(F)cccc1F)N1CCN(C(=S)NCc2ccc3c(c2)OCO3)CC1	2.1µM*	9	-3%	-2	2.1µM*	-9%
O=C(CSc1ncnc2c1cnn2-c1ccccc1)NC1CCS(=O)(=O)C1 (centres undefined)	-14%	x	-2%	x	2%	u
COc1ccc(-c2nc(CCNS(=O)(=O)c3ccc4c(c3)OCCO4)cs2)cc1	u	11	-9%	0	-13%	11µM*
Cc1cc([N+](=O)[O-])ccc1N=Nc1c(N)[nH]n(-c2ccccc2)c1=O	51%	13	-11%	15	-11%	-16%
CN(Cc1ccccc1)C(=O)COC(=O)c1cc(Cl)nc(Cl)c1	3%	-6	-2%	-3	15%	16%
COc1ccc2nc(C)cc(N3CCN(c4ccccc4)CC3)c2c1	9.3µM*	3	u	-6	13µM*	22µM*
c1ccc(CCn2nnnc2C(c2cccnc2)N2CCOCC2)cc1 (centres undefined)	2.6µM*	-9	-4%	5	-14%	16%
O=C(Nc1ccc2c(c1)OCO2)c1cc(C2CCCCN2C(=O)c2ccccc2)on1 (centres undefined)	x	x	-1%	x	x	x
Cc1c(C)c2ccc(OCC(=O)NCCCn3ccnc3)c(C)c2oc1=O	u	-2	-1%	6	u	-4%
CCN(CC)C(=O)C1=C(C)N(Cc2ccccc2)C(=O)C(CC(=O)NC2CC2)C1 (centres undefined)	x	x	1%	x	x	x
O=C(Nc1ccccn1)c1cccs1	143%	76*	-3%	52*	145%	3%
CC1CCC2(CC1)NC(=O)N(CC(=O)Nc1cccc(C#N)c1)C2=O (centres undefined)	27%	x	12%	x	2%	7%
CC(=O)Nc1ccc(SCC(c2ccccc2)N2CCN(CCc3ccccc3)CCC2=O)cc1 (centres undefined)	x	34	x	26	x	x
CC(=O)c1ccc(NC(=S)Nc2cccc3cnccc23)cc1	2.6µM*	47*	12%	36*	1.9µM*	13%
Cc1cccc(OCC(=O)Oc2ccc(Cl)cc2)c1	x	x	29%	x	x	8%
COc1ccc(/C=N/Nc2ccccn2)cc1O	189%	70*	35%	46*	261%	6%
SMILES	Pf growth 96h	Shiga inhibitor	AMA1-RON2 inh	Cycloheximide cs	Pf growth 48h	HCV inh
CC(OC(=O)c1ccc(F)c(S(=O)(=O)N2CCOCC2)c1)C(=O)NC1CCCC1 (centres undefined)	2%	x	-12%	x	4%	4%
O=C(Cn1cnc2c(oc3ccccc32)c1=O)NCc1ccco1	61%	59	6%	8	29%	4%
O=C(CC(=O)c1ccccc1)Nc1cc(C(F)(F)F)ccc1Cl	39%	25	-16%	16*	-20%	2%
CCOC(=O)C1CCN(c2ncnc3c2oc2ccccc23)CC1	12µM*	-9	-3%	-1	14%	-25%
O=C(c1ncc[nH]1)c1cccs1	38%	24	-6%	29*	78%	5%
Cc1ccc(Cl)cc1N1CCN(C(=O)Cc2csc(Nc3nc(=S)[nH]c4ccccc34)n2)CC1	-7%	-3	49%	10	7%	u
Cc1ccccc1CC(=O)Nc1ccc(S(=O)(=O)N2CCOCC2)cc1	56%	34	-2%	-2	1%	2%
Cc1ccc(NC(=O)N(Cc2ccc3c(c2)OCO3)Cc2cc3cc4c(cc3[nH]c2=O)OCCO4)cc1	x	-17	-2%	2	1.3µM*	u
CC(=O)c1ccc(Nc2nc(C(N)C(C)C)cs2)cc1 (centres undefined)	x	x	86%	x	x	x
COc1cc2c(cc1OC)CN(c1ccc(-c3ccccc3OC)nn1)CC2	6%[5.75 µM]	4	-20%	-3	5.2µM*	u
CC1CCCN(c2nc3ccsc3c(=O)s2)C1 (centres undefined)	x	119*	151%	44*	77%	-23%
CCN=C1S/C(=C\c2cc(OCC)c(O)cc2Br)C(=O)N1CC	10µM*	0	15%[11.6 µM]	-1	12µM*	u
Clc1ccc(CSc2snnc2-c2ccccc2)cc1	u	27	35%	23*	13µM*	-11%
COc1cc(/C=C(\C#N)C(=O)NCC2CCCO2)ccc1OC(C)C (centres undefined)	u	92	u	73*	-11%	-9%
CC(Sc1ccccc1)C(=O)NCC(c1ccco1)N1CCCCC1 (centres undefined)	u	x	28%	x	u	u
FC(F)Oc1ccc(NC(=S)NCc2ccccc2)cc1Cl	x	-22	10%	1	18%	13µM*
COc1ccccc1N=Nc1[nH]c2ccc(C)cc2c1O	u	32*	-1%[11.6 µM]	22*	17%	2%
COc1ccc(NC2CCCN(C(=O)CCCn3cncn3)C2)cc1OC (centres undefined)	2.6µM*	1	-4%	-4	-4%	7%
COC(=O)c1sccc1NC(=O)Cn1nnc(-c2ccccc2C)n1	-19%	27	0%	18	5%	-28%
O=C1NC[C@H](CCCCN2CCN(CCC3CCCCC3)C(=O)C2=O)N(CC2CCCCC2)C1=O	x	x	4%	x	x	x

Source: PubChem (National Center for Advancing Translational Sciences (NCATS))
